Experimental findings from PubChem BioAssay (NCATS) are described below.

In assay [1] the target is Cytochrome P450 2D6 (Homo sapiens) (UniProt P10635). Description: qHTS Assay for Inhibitors and Substrates of Cytochrome P450 2D6 (AID 891).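 Further: luciferin methyl ether substrate demethylated by CYP2D6 with NADPH regeneration; nearly all actives have a fitted effect of over 60% in size.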 As to conditions: recombinant CYP2D6, luciferin-ME EGE luminescence; series mostly up to 57.1 µM. In short, it runs like this: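 Human CYP2D6 (5 nM) with 30 uM Luciferin-ME EGE (at Km) in 100 mM KPO4, compound preincubated 10 min, then NADPH regeneration system for 60 min at room temperature. Luciferin read by luminescence; normalized to 1.43 uM quinidine.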
Sequence of Cytochrome P450 2D6 (Homo sapiens) (P10635 whole entry, looked up): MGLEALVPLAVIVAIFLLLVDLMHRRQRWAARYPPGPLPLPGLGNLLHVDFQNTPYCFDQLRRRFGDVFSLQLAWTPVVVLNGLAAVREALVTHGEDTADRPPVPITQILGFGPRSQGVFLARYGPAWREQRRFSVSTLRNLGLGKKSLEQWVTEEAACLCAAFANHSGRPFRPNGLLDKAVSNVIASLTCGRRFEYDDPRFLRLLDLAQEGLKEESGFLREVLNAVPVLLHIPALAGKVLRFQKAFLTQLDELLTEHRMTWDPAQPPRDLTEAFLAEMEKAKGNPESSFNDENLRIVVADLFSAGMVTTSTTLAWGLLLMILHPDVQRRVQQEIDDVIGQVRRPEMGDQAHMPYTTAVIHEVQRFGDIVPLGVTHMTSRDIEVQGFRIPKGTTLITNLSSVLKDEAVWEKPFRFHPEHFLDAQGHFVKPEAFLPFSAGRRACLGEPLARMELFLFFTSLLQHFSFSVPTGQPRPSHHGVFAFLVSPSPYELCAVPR

In assay [2] the target is Cytochrome P450 2C19 (Homo sapiens) (UniProt P33261). As to the kind of experiment: qHTS Assay for Inhibitors and Substrates of Cytochrome P450 2C19 (AID 899). Further: nearly all actives have a fitted effect of over 60% in size. Further: potency means the concentration at half of the fitted maximal effect. As to conditions: recombinant CYP2C19, luciferin-H EGE luminescence; series mostly up to 57.1 µM. Put shortly:
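Signal comes from luciferase acting on luciferin released by CYP2C19-mediated hydroxylation of Luciferin-H EGE, 10uM (KM). Assay mix: 5nM enzyme, 50mM KPO4; 60 min at 37C with NADPH regeneration. Data normalized against 57uM ketoconazole.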
On the technique in general: Quantitative high-throughput screening tests each substance at several concentrations.

Assay [3] can be described thus: Cell Viability - LYMP2-001 (AID 921). Further: potency means the concentration at half of the fitted maximal effect; nearly all actives have a fitted effect of over 70% in size. As to conditions: LYMP2-001 lymphoblastoid cell viability; series mostly up to 92.2 µM. Put shortly:
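Human lymphoblastoid cells (Coriell), 2500 per well, were preincubated 5 hr at 37 C, then exposed to compounds in complete medium for 24 hr at 37 C. Cellular ATP was read by CellTiter-Glo luminescence; AC50 from Hill fits of concentration-response data.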

A short description of assay [4]: MultiTox-Fluor Cytotoxicity Assay - LYMP1-001 - Live Cells (AID 947). Further: potency means the concentration at half of the fitted maximal effect. As to conditions: LYMP1-001 lymphoblastoid cells, live-cell protease fluorescence viability; series mostly up to 92.2 µM.
Assay [5] can be described thus: MultiTox-Fluor Cytotoxicity Assay - LYMP1-002 - Dead Cells (AID 960). Further: potency means the concentration at half of the fitted maximal effect; nearly all actives have a fitted effect of over 60% in size. As to conditions: LYMP1-002 lymphoblastoid cells, dead-cell protease fluorescence; series mostly up to 46.1 µM. In short, it runs like this:
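Acute cytotoxicity in a human lymphoblastoid line is scored as rising dead-cell protease signal after 16 hr exposure at 37 C, measured fluorometrically (485/520).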

The nature of assay [6]: MultiTox-Fluor Cytotoxicity Assay - LYMP1-003 - Dead Cells (AID 961). Further: potency means the concentration at half of the fitted maximal effect; nearly all actives have a fitted effect of over 70% in size. As to conditions: LYMP1-003 lymphoblastoid cells, dead-cell protease fluorescence; series mostly up to 92.2 µM. Put shortly: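 Dead-cell protease release, detected as bis-AAF-R110 fluorescence at 485/520 nm, was measured in LYMP1-003 cells after 16 h compound treatment at 37 C. AC50 values came from Hill-modeled qHTS curves normalized to DMSO (0%) and 15 uM tetraoctylammonium bromide (100%).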

A short description of assay [7]: MultiTox-Fluor Cytotoxicity Assay - LYMP1-003 - Live Cells (AID 962).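 Further: potency means the concentration at half of the fitted maximal effect; cells exposed to compound for 16 hours at 37 °C.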 As to conditions: LYMP1-003 lymphoblastoid cells, MultiTox-Fluor live-cell protease fluorescence; series mostly up to 92.2 µM. Put shortly:
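Cells plated at 2500 per well and incubated 5 hr; compounds added and incubated 16 hr at 37 C; MultiTox-Fluor reagent added for 60 min at room temperature; fluorescence of liberated AFC measured at 405/510 nm.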

Assay [8] in a line: Cell Viability - LYMP1-003 - Assay at 24 hr (AID 963). Further: potency means the concentration at half of the fitted maximal effect. As to conditions: LYMP1-003 lymphoblastoid cell viability; series mostly up to 92.2 µM. Put shortly: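 Acute toxicity in LYMP1-003 lymphoblastoid cells: 24 hr compound treatment at 37 C, ATP measured with CellTiter-Glo after 30 min at room temperature. AC50 derived by fitting the Hill equation to qHTS titrations.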
A short description of assay [9]: Cell Viability - LYMP1-003 - Assay at 40 hr (AID 964). Further: potency means the concentration at half of the fitted maximal effect; nearly all actives have a fitted effect of over 60% in size. As to conditions: LYMP1-003 lymphoblastoid viability; series mostly up to 92.2 µM. Put shortly:
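This qHTS cytotoxicity screen treats human lymphoblastoid cells (LYMP1-003) with compounds for 40 hr and quantifies cellular ATP via luciferase luminescence.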

Assay [10] is described as follows: Cell Viability - LYMP2-003 (AID 965).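 Further: potency means the concentration at half of the fitted maximal effect; cells exposed to compounds for 24 h before reading; nearly all actives have a fitted effect of over 50% in size.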 As to conditions: LYMP2-003 lymphoblastoid cell viability; series mostly up to 92.2 µM. In short, it runs like this:
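Human lymphoblastoid cells (2500/well) were pre-incubated 5 hr at 37 C, then exposed to compounds over a concentration range for 24 hr at 37 C. Intracellular ATP was read by CellTiter-Glo luminescence; AC50 came from Hill-equation fits.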

The nature of assay [11]: Cell Viability - LYMP2-005 (AID 967). Further: potency means the concentration at half of the fitted maximal effect. As to conditions: LYMP2-005 lymphoblastoid cell viability; series mostly up to 92.2 µM. Put shortly: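 CellTiter-Glo luminescence (cellular ATP) read-out; LYMP2-005 lymphoblastoid cells, 2500/well, 5 h pre-incubation, then 24 h compound exposure at 37 C in complete medium. Tetraoctylammonium bromide positive control; AC50 by standard Hill fit.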

A short description of assay [12]: Cell Viability - LYMP2-011 (AID 969). As to conditions: LYMP2-011 lymphoblastoid cells viability; series mostly up to 92.2 µM. Put shortly: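 Acute toxicity is scored as a concentration-dependent drop in intracellular ATP of a human lymphoblastoid line after 24 hr treatment. Values are AC50s modeled with the Hill equation.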
Assay [13] is described as follows: Cell Viability - LYMP2-013 (AID 970). Further: potency means the concentration at half of the fitted maximal effect; nearly all actives have a fitted effect of over 55% in size. As to conditions: LYMP2-013 lymphoblastoid cells viability; series mostly up to 92.2 µM. In short, it runs like this:
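Acute toxicity was measured in human lymphoblastoid cells (2500/well) exposed to compound titrations for 24 hr, with ATP luminescence (CellTiter-Glo) as read-out and AC50 fitted by Hill equation.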

Assay [14] in a line: Cell Viability - LYMP2-015 (AID 971). Further: potency means the concentration at half of the fitted maximal effect; nearly all actives have a fitted effect of over 55% in size. As to conditions: LYMP2-015 lymphoblastoid cell viability; series mostly up to 92.2 µM. In short, it runs like this:
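Acute toxicity was scored as a concentration-dependent drop in intracellular ATP in lymphoblastoid cells after 24 hr compound exposure in complete medium. Detection used CellTiter-Glo luciferase luminescence.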

Assay [15] in a line: Cell Viability - LYMP2-017 (AID 972). Further: potency means the concentration at half of the fitted maximal effect; nearly all actives have a fitted effect of over 55% in size. As to conditions: LYMP2-017 lymphoblastoid cell viability; series mostly up to 92.2 µM. In short, it runs like this: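 Steps: plate 2500 lymphoblastoid cells per well; incubate 5 hr at 37 C; add compound across a concentration series and incubate 24 hr at 37 C; add CellTiter-Glo and read luminescence after 30 min at room temperature; fit Hill curves for AC50.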

Assay [16] can be described thus: Cell Viability - LYMP2-019 (AID 973). Further: potency means the concentration at half of the fitted maximal effect; nearly all actives have a fitted effect of over 55% in size. As to conditions: LYMP2-019 lymphoblastoid cell line viability; series mostly up to 92.2 µM. In short, it runs like this: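 Cells plated at 2500/well and allowed 5 hr at 37 C before compound addition. After 24 hr incubation, CellTiter-Glo reagent was added, plates sat 30 min at room temperature, and luminescence was recorded.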

Assay [17] is described as follows: Cell Viability - LYMP2-021 (AID 974). As to conditions: LYMP2-021 lymphoblastoid cells viability; series mostly up to 92.2 µM. In short, it runs like this: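 Concentration-response cytotoxicity in a human lymphoblastoid line: 24 hr treatment at 37 C in complete culture medium, tetraoctylammonium bromide as positive control, luminescent ATP quantitation as viability measure.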

A short description of assay [18]: Cell Viability - LYMP2-023 (AID 975). As to conditions: LYMP2-023 lymphoblastoid cell viability; series mostly up to 92.2 µM. In short, it runs like this:
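Concentration-dependent drop in intracellular ATP measures acute cytotoxicity in a human lymphoblastoid line treated for 24 hours in complete culture medium. AC50 values are taken from Hill-equation fits of qHTS data.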

Assay [19] can be described thus: Cell Viability - LYMP2-006 (AID 978). As to conditions: LYMP2-006 lymphoblastoid cell viability, qHTS; series mostly up to 92.2 µM. In short, it runs like this: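 Human lymphoblastoid cells, 2500 per well, were preincubated 5 hr at 37 C, then exposed to compounds for 24 hr at 37 C in complete medium. Viability was read as intracellular ATP by CellTiter-Glo luminescence; AC50 from Hill-equation fits of qHTS concentration-response data.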

Assay [20] deals with Nuclear receptor ROR-gamma (Homo sapiens) (UniProt P51449). As to the kind of experiment: qHTS assay for small molecule antagonists of the retinoid-related orphan receptor gamma (ROR-gamma) signaling pathway (AID 651802). As to conditions: ROR-gamma antagonist cell reporter assay; series mostly up to 92.2 µM. In short, it runs like this: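 Antagonism is scored as a fall in luminescence from a RORE-luciferase reporter in CHO cells expressing ROR under a TET-inducible promoter, measured 16hr after doxycycline induction in the presence of compound.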
Sequence of Nuclear receptor ROR-gamma (Homo sapiens) (P51449 whole entry, looked up): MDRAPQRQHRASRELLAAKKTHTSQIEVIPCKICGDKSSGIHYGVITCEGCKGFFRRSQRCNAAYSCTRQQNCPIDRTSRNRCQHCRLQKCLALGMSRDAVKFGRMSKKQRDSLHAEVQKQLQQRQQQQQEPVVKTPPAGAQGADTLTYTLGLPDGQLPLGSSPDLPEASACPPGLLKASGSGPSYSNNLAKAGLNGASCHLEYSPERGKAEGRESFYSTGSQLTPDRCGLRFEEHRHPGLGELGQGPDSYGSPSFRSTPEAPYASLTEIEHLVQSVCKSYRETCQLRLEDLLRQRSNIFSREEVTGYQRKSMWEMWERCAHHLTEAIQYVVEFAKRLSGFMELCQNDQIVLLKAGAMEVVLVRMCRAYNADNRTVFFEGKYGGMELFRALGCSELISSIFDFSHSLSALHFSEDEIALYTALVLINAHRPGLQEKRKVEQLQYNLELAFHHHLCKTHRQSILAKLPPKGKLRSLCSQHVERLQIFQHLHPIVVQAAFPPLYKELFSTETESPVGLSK

Inconclusive results are not listed. Active and inactive are the calls of the source. The call rests on the fitted dose curve; in most records, active means well fitted curve in the direction sought with a large enough effect; inconclusive means small, poorly fitted or top-dose-only effect, or another doubt; inactive means no such curve, though single readings can be large; an effect the other way counts as inactive or inconclusive.

Sequence of Cytochrome P450 2C19 (Homo sapiens) (P33261 whole entry, looked up): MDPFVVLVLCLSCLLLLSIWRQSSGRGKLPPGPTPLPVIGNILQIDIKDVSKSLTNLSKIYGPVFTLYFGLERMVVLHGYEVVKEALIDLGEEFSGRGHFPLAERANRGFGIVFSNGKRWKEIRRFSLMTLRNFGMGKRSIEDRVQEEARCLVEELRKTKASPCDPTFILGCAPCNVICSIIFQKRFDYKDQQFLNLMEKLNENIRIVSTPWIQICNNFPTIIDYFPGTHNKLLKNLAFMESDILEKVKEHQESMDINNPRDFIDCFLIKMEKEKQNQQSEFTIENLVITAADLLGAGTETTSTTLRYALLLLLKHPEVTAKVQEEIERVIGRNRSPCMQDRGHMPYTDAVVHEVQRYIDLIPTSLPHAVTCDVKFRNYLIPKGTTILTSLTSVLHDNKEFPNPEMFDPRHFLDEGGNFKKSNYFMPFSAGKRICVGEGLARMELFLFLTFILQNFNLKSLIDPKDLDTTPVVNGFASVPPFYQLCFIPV

Turning to `CCN1C[C@@]2(COC)[C@H](O)C[C@H](OC)[C@@]34[C@@H]5C[C@@]6(O)[C@H](OC(=O)c7ccccc7)[C@H]5[C@@](OC(C)=O)([C@H]([C@@H](OC)[C@H]23)[C@H]14)[C@H](O)[C@@H]6OC`, the Potency entry in [1] and in assay [2] was “inactive” throughout.

On to `C[C@@H]1O[C@H](O[C@H]2C[C@@H](O)[C@]3(CO)[C@H]4[C@H](O)C[C@]5(C)[C@@H](C6=CC(=O)OC6)CC[C@@]5(O)[C@H]4CC[C@]3(O)C2)[C@@H](O)[C@H](O)[C@H]1O`, for which the Potency entry in assay [1] and in assay [2] was “inactive” in each case.

As to `COc1ccc2c(c1OC)C(=O)O[C@@H]2[C@H]1c2cc3c(cc2CCN1C)OCO3`, in [2], the Potency was 3.16 µM (active).

For the compound `C=CC(=O)OCC(CO)(COC(=O)C=C)COC(=O)C=C`, the Potency in assay [3] is 3.16 µM (active); in assay [4] it was 6.31 µM (active); in [5] it was 3.16 µM (active); in [6], 7.94 µM (active); in assay [7], 3.98 µM (active); in assay [8], 6.31 µM (active). The Potency in assay [9] is 3.98 µM (active); in [10] it was 3.98 µM (active); in assay [11], 2.51 µM (active); in [12], 5.01 µM (active); in assay [13], 5.01 µM (active); in [14] it was 5.01 µM (active). The Potency was 5.01 µM (active) in [15]; 3.98 µM (active) in assay [16]; 3.98 µM (active) in [17]; 6.31 µM (active) in [18]; 5.01 µM (active) in assay [19]; 4.22 µM (active) in assay [20].

Consider `O=Nc1ccc(Nc2ccccc2)cc1`, for which the Potency is 2.51 µM (active) in assay [3]; 7.94 µM (active) in [4]; 3.98 µM (active) in [5]; 5.01 µM (active) in assay [6]; 6.31 µM (active) in assay [7]; 10 µM (active) in assay [8]. The Potency was 7.94 µM (active) in assay [9]; 7.94 µM (active) in assay [10]; 10 µM (active) in [11]; 7.94 µM (active) in assay [12]; 10 µM (active) in assay [13]; 3.98 µM (active) in assay [14]. The Potency is 6.31 µM (active) in assay [15]; 3.98 µM (active) in [16]; 5.01 µM (active) in assay [17]; 6.31 µM (active) in assay [18]; 7.94 µM (active) in assay [19]; 7.5 µM (active) in assay [20].
